# Results taken from PubChem BioAssay.
# The source made the active and inactive calls.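 How the source made its calls, unless noted: active means visual image review flags a hit and inhibition of aggregation exceeds 20%; inconclusive means visual hit but inhibition at or below 20%; inactive means no hit on visual image review.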
# Tests used:
# [1] = inhibitors of TNFa-induced NFkB p65 translocation, primary screen, imaging, HUVEC, MLSMR starter and 10KST1 sets (AID 438;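 active means inhibition above 20% together with a positive visual image hit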;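 further: compound added about 3h40 before a 20 min TNFalpha stimulation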;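 on inhibition: signal is the nuclear over cytoplasmic p65 intensity ratio per well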); details: HUVEC TNFa-induced p65 nuclear translocation; cell count: measured here: nuclei count (cytotoxicity indicator), at 2.08 µM; inhibition: at 2 µM, stronger effect = higher value, 0% TNFa-plus-vehicle, 100% no-TNFa wells
# [2] = inhibitors of mutant huntingtin aggregation, primary screen, imaging, exon1htt(103Q)mCFP cells, high-content imaging (AID 483); details: exon1htt(103Q)mCFP cell line, aggregate imaging, at 2 µM; inhibition of aggregation: stronger effect = higher value; nuclei count: measured here: cell count, toxicity;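 further: compound exposure lasted 3 days before fixation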;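 on nuclei count: percent of the per-plate median nuclei count of sample wells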
# [3] = inhibitors of E-selectin induction by TNFa, primary screen, imaging, HUVEC, immunofluorescence, MLSMR starter and 10KST1 sets (AID 487;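 active means visually confirmed hit in the image check and inhibition above 20%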;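 on inhibition: signal is fraction of cell area covered by stained E-selectin grains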;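 on nuclei count: 100% = median nuclei count of all wells on the same plate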); details: HUVEC TNFalpha-induced E-selectin immunofluorescence imaging, at 2 µM; inhibition: stronger effect = higher value; nuclei count: measured here: cell number, toxicity
# [4] = biological target: Voltage-gated potassium channel subunit beta-2 (Rattus norvegicus) (UniProt P62483); experiment: KvBeta enzyme negative modulators, primary screen, biochemical, NADPH fluorescence (AID 622;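 active means fluorescence slope higher than the sample average by over 3 SD, cut at about -0.22 in these data, passing the limit was not always enough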;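 further: slope of raw intensity against log time taken from 70 to 1610 s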); details: recombinant KvBeta, 4-cyanobenzaldehyde reduction, at 10 µM, stronger effect = higher value
# [5] = biological target: Voltage-gated potassium channel subunit beta-2 (Rattus norvegicus) (UniProt P62483); experiment: KvBeta positive modulators, primary screen, biochemical, NADPH fluorescence (AID 623;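 active means NADPH fluorescence slope more negative than the mean of all samples by about 3 SD, 99.7% confidence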;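 further: fluorescence intensity change per second fitted from 20 to 320 s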); details: Recombinant KvBeta, NADPH fluorescence decrease slope, 10 min; at 10 µM; stronger effect = lower value
# [6] = biological target: Alpha-2C adrenergic receptor (Homo sapiens) (UniProt P18825); experiment: modulators of alpha2C/GIRK thallium flux, primary screen, cell-based, HEK293 alpha2C/GIRK1/2 (AID 624;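 active means fluorescence slope after compound addition differing from the mean of all screened samples at 99.7% confidence, in either direction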;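 further: slope of fluorescence ratio to pre-addition baseline per second over 15 to 24 s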); details: thallium flux BTC fluorescence, at 10 µM, actives lie on both sides
# [7] = inhibitors of Sendai virus-induced IRF3 signaling, primary screen, TLR/RLR signaling modifier project, cell-based, Sendai virus stimulus, luciferase, 10K MLSCN set (AID 602276;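 active means inhibition at or above 50% at 10 µM; inactive means inhibition below 50%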;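 further: firefly luciferase from ISG56 promoter only with Renilla not read in this screen; 0% = Sendai virus plus DMSO and 100% = medium plus DMSO without virus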); details: HEK293 RL24 IRF3 luciferase reporter, at 10 µM, stronger effect = higher value
# [8] = inhibitors of poly I:C-induced TLR3 signaling, primary screen, cell-based, poly I:C stimulus, luciferase, 10K MLSCN set (AID 602277;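 active means inhibition of the reporter signal at or above 50%; inactive means inhibition below 50%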); details: HEK293-TLR3 RL24 IRF3 luciferase reporter, at 10 µM, stronger effect = higher value
# Sequence of Alpha-2C adrenergic receptor (Homo sapiens) (P18825 whole entry, looked up): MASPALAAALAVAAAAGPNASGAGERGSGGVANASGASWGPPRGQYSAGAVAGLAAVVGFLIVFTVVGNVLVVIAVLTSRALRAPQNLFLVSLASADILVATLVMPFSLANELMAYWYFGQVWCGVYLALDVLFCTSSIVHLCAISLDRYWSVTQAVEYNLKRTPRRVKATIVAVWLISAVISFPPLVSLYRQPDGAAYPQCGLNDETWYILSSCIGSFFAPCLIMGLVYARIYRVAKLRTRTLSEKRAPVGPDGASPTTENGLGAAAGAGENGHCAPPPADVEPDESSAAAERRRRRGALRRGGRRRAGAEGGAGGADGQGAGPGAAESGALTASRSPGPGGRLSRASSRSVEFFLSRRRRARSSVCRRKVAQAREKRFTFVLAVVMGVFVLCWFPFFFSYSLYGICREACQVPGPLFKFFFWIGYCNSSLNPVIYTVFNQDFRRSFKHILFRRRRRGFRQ
# Sequence of Voltage-gated potassium channel subunit beta-2 (Rattus norvegicus) (P62483 whole entry, looked up): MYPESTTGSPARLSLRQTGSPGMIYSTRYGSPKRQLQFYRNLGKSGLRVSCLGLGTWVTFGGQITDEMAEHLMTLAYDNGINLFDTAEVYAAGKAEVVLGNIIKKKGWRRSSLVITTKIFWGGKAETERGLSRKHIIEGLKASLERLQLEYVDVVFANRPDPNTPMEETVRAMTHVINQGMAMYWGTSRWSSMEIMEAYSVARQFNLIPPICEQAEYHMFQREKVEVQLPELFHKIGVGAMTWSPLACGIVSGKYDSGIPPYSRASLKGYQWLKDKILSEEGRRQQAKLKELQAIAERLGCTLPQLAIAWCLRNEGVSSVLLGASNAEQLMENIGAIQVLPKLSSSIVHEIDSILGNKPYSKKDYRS
SMILES,cell count [1],inhibition [1],inhibition of aggregation [2],nuclei count [2],inhibition [3],nuclei count [3],fluorescence slope [4],NADPH fluorescence slope [5],slope [6],inhibition [7],inhibition [8]
O=C(Nc1ccc(N2CCCC2)cc1)c1cccc(F)c1,694,1.6% (inactive),24.1% (inactive),94.5%,-83.5% (inactive),148%,-0.436 (inactive),7e-06 (inactive),0.0066 (inactive),11.4% (inactive),-67.8% (inactive)
Cc1cc(C(=O)NCCN2CCN(c3cccc(Cl)c3)CC2)n(-c2ccccc2)n1,647,5.5% (inactive),-25.2% (inactive),78.7%,-50.5% (inactive),108%,-0.531 (inactive),-2.8e-05 (inactive),0.00538 (inactive),16.7% (inactive),35% (inactive)
CCOc1ccc(-c2nnn(CC(=O)N3CCN(c4ccc(F)cc4)CC3)n2)cc1OCC,583,-9.5% (inactive),-17.1% (inactive),119%,25% (inactive),101%,-0.642 (inactive),-1.5e-05 (inactive),0.00403 (inactive),16.8% (inactive),14% (inactive)
O=C(CSc1n[nH]c(-c2cccs2)n1)N1CCN(S(=O)(=O)c2ccccc2)CC1,785,13.3% (inactive),4.1% (inactive),104%,-77% (inactive),140%,-0.639 (inactive),3e-05 (inactive),0.0053 (inactive),17% (inactive),28.7% (inactive)
COc1ccc(CNCC(=O)Nc2cc(C)nn2-c2nc(C)cc(C)n2)cc1OC,431,6.7% (inactive),-0.4% (inactive),104%,-481% (inactive),152%,-0.497 (inactive),-2.4e-05 (inactive),0.00701 (inactive),21.1% (inactive),32.1% (inactive)
COc1ccccc1-n1c(-c2cccnc2)n[nH]c1=S,204,-4.8% (inactive),17.2% (inactive),77%,-123% (inactive),107%,-0.598 (inactive),-4.1e-06 (inactive),0.0043 (inactive),-0.823% (inactive),-12.6% (inactive)
COc1ccc(-c2noc(CSc3nc(N)c(-c4ccccc4)c(=O)[nH]3)n2)cc1OC,338,5.8% (inactive),-0.8% (inactive),97.1%,-12.1% (inactive),122%,-0.441 (inactive),2.8e-05 (inactive),0.00653 (inactive),12% (inactive),15.6% (inactive)
Cc1cccc(-c2nnn(CC/C(N)=N/O)n2)c1,321,-4.8% (inactive),-1.8% (inactive),84.2%,25.6% (inactive),90.5%,-0.496 (inactive),-2.1e-05 (inactive),0.00549 (inactive),2.73% (inactive),-10.7% (inactive)
COc1ccccc1NC(=O)CSc1nnc(Cc2cccn2C)n1-c1ccc(F)cc1,508,-7.5% (inactive),30.2% (inactive),86.3%,-51.1% (inactive),113%,-0.529 (inactive),-2.1e-05 (inactive),0.00524 (inactive),11.3% (inactive),37.8% (inactive)
CC(C)c1nnc(NC(=O)CCC(=O)NCc2ccc3c(c2)OCO3)s1,571,11.2% (inactive),-5.1% (inactive),95.8%,21.4% (inactive),97.3%,-0.404 (inactive),-4.6e-05 (inactive),0.00581 (inactive),14.1% (inactive),13.8% (inactive)
Cc1nc(N)c(C#N)c(-c2cccnc2)c1C,494,-14.5% (inactive),30.9% (inactive),85%,-16.2% (inactive),88.9%,-0.411 (inactive),1.8e-05 (inactive),0.00561 (inactive),4.72% (inactive),-5.6% (inactive)
O=C(NCCc1ccccn1)c1ccc(COc2ccccc2)o1,450,-26.3% (inactive),8.3% (inactive),93.3%,-39.9% (inactive),156%,-0.449 (inactive),-4.6e-05 (inactive),0.00624 (inactive),3.41% (inactive),-2.41% (inactive)
CC(C)(C)SCCNC(=O)COc1ccc(Cl)cc1,237,3.4% (inactive),19.9% (inactive),83.8%,-272% (inactive),147%,-0.419 (inactive),1.6e-05 (inactive),0.00681 (inactive),-15.2% (inactive),-2.28% (inactive)
CCN(CC)S(=O)(=O)c1ccc2c(c1)nc(SCC(=O)NC1CC1)n2-c1ccccc1OC,531,-14.3% (inactive),9.5% (inactive),109%,-137% (inactive),125%,-0.598 (inactive),-7.2e-06 (inactive),0.00577 (inactive),14.2% (inactive),48.2% (inactive)
